# tim10-1 inh: inhibits growth of tim10-1 mutant yeast. inhibition, % at 20 µM. AID 463190. S. cerevisiae tim10-1 ts strain growth, BacTiter-Glo, 24 h. actives 2.2% (n = 330,000);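 active means inhibition of at least 40%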;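 further: mutant grown at 25 °C; 0% = DMSO wells with yeast and 100% = wells holding no yeast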
# tim23-1 inh: inhibits growth of tim23-1 mutant yeast | AID 463212 | S. cerevisiae tim23-1 growth, BacTiter-Glo luminescence, 24 h | inhibition, % at 20 µM | actives 1.3% (n = 330,000);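 active means growth inhibition of the mutant yeast at or above 50%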;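 further: temperature-sensitive mutant grown at 25 °C; plate controls were DMSO-treated mutant yeast for no effect and medium wells lacking yeast for full effect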
# TIM10 inh: growth inhibitors of TIM10 yeast strain; inhibition, % at 10 µM; actives 1.4% (n = 330,000); S. cerevisiae TIM10 strain growth, BacTiter-Glo luminescence, 24 h;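 active means inhibition of 40% or more at the single tested concentration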;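 further: wild-type TIM10 isogenic control strain grown at permissive 25 °C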
# SKKanGAS inh: blocks kanamycin growth of S. pyogenes SKKanGAS strain; BacTiter-Glo, 6 h; inhibition, % at 7.5 µM; actives 1.3% (n = 300,000);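 active means mean replicate score, as percent of positive control median, at least 50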;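 further: strain carries kanamycin resistance gene driven by streptokinase promoter and grows in 40 µg/ml kanamycin; loss of luminescence reflects streptokinase promoter inhibition or plain growth inhibition; 0% = median of DMSO wells and 100% = positive control at its reference dose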
# PfHsp90 set2: reduces growth (ATP signal) of yeast expressing P. falciparum Hsp90 | actives 0.32% (n = 310,000) | S. cerevisiae expressing PfHsp90, BacTiter-Glo ATP, 48 h; yeast lacking PDR1 and PDR3 efflux regulators | inhibition, % at 9.4 µM;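 active means every replicate shows inhibition above about 80%, whatever the replicate mean, limit read from the data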;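 further: 0% = DMSO neutral controls and 100% = 20 µM radicicol positive controls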
# NLRP3 yeast inh: inhibitors of NALP3 inflammasome in yeast; AID 2825; Yeast reconstituted NLRP3/ASC/caspase-1, beta-gal luminescence, 24 h; inhibition, % at 10 µM; actives 0.39% (n = 330,000);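 active means inhibition of 50% or more; inactive means inhibition below 50%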;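 further: plate controls were induced DMSO wells for no effect and uninduced yeast grown without galactose for full effect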
# tim10-1 conf: tim10-1 yeast growth inhibition, confirmed | shares compounds with tim10-1 inh | S. cerevisiae tim10-1 ts strain growth, BacTiter-Glo, 24 h | inhibition, % at 20 µM | actives 56% (n = 7,400);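 active means inhibition of yeast growth at or above a set limit in either of two repeat tests at 20 µM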;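 further: tim10-1 mutant grown at permissive 25 °C to find synthetic lethal compounds; 0% = DMSO yeast wells and 100% = medium wells without yeast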
# Active calls of the source: *; x = not tested or not shown. Only some compounds are listed: those with a hit (about 4.6% of all), similar ones and a draw of the others.
SMILES,tim10-1 inh,tim23-1 inh,TIM10 inh,SKKanGAS inh,PfHsp90 set2,NLRP3 yeast inh,tim10-1 conf
O=C(COC(=O)c1ccc([N+](=O)[O-])o1)NCCc1ccccc1,-165.8,-7.9,-156.9,x,-14.8,15.5,x
Cc1ccc(NC(=O)COc2cccc(-n3cnnn3)c2)cc1S(=O)(=O)N1CCOCC1,-10.4,0.3,7.3,x,-22.8,14.0,x
Cc1nc(N2CCN(C(=O)COc3ccccc3)CC2)c2c(C)c(C)sc2n1,41.0*,27.3,39.1,12.1,2.1,11.6,26.6
COc1ccc(S(=O)(=O)Cc2ccc(C(=O)N3CCN(c4ccc(Cl)cc4)CC3)o2)cc1,46.1*,34.9,24.8,0.4,29.9,6.4,17.7
CCOC(=O)C1=C(C)N(CCCC(=O)O)C(=O)NC1c1ccc(C(F)(F)F)cc1 (stereo not drawn),-2.7,-7.0,-4.8,-1.8,x,2.8,x
OCCc1c[nH]c2ccc(OCc3ccccc3)cc12,18.0,34.3,3.5,1.0,20.4,9.7,x
O=C(CCN1CCN(c2ccccc2)CC1)c1ccc(Br)cc1,44.7*,17.3,-9.7,-0.3,-3.7,11.2,29.1
C=CCn1c(SCc2ccc(C#N)cc2)nnc1-c1cccc(Cl)c1,46.0*,40.7,23.2,-11.1,-0.1,14.0,23.1
O=C(CN1C(=O)C(=O)N(Cc2ccco2)C1=O)c1c[nH]c2ccccc12,20.9,17.4,3.9,-1.0,14.5,7.9,x
Cc1ccc(S(=O)(=O)Nc2ccc(-c3csc(-c4ccccc4)n3)cc2)cc1,33.3,25.0,22.6,40.0,-2.6,-6.3,x
C/C(=N\Nc1cc(C)nc(-c2ccccc2O)n1)c1ccccc1,21.7,5.1,18.0,22.5,-37.6,13.1,x
CCOC(=O)N1CCC(n2c(SCC(=O)NCc3ccccc3)nc3ccccc3c2=O)CC1,43.4*,31.7,25.1,3.8,0.8,10.4,20.9
Cc1ccccc1Nc1nc(N)nc(CSc2nc3ccccc3s2)n1,-3.4,19.2,16.1,2.6,-2.2,19.0,x
S=c1[nH]c2cc(-c3ccccc3)ccc2o1,42.9*,48.2,31.0,26.8,-78.7,15.5,28.0
Cc1ccc(C)c(NC(=S)NNC(=O)c2csc(C(C)C)c2)c1,40.2*,17.2,21.6,-11.3,x,9.9,34.1*
CCN(CC)CCN(C(=O)c1ccc2ccccc2c1)c1nc2ccc(OC)cc2s1,49.3*,37.2,4.3,3.6,6.9,12.2,-2.5
COc1ccc(Cc2n[nH]c(=S)n2NC(=O)Nc2ccc(Cl)c(Cl)c2)cc1,43.4*,17.7,31.2,65.5*,-93.0,16.5,63.5*
Cc1nc(-c2ccc(NC(=O)C3CCCCC3)cc2)cs1,14.3,17.6,5.7,-13.0,21.8,32.3,x
CC(=O)Nc1cccc(N2C(=O)CC(N3CCC(C(=O)N4CCCCC4)CC3)C2=O)c1 (stereo not drawn),6.2,-5.4,-4.5,0.8,-14.9,32.7,x
COc1ccccc1C(=O)Nc1sc2c(c1C(=O)NCc1ccco1)CCCC2,8.7,-1.5,6.9,4.3,-30.6,16.8,x
S=C(Nc1ccc(Nc2ccccc2)cc1)NC1CCCCCC1,42.6*,6.4,27.7,16.8,-10.6,15.8,38.3*
CCc1cccc(NC(=O)CS(=O)Cc2nc(-c3ccc(C)cc3)oc2C)c1 (stereo not drawn),47.2*,31.3,25.8,5.6,-21.3,11.5,35.3*
c1ccc(-c2cn3nc(-c4ccccc4)sc3n2)cc1,15.8,-4.6,-0.2,-4.1,0.2,21.6,x
c1ccc(CNc2nc(NCc3ccccc3)c3ccccc3n2)cc1,61.7*,-67.5,-37.2,0.6,9.5,30.0,-89.2
Cc1[nH][nH]c(=O)c1C(c1c(C)[nH][nH]c1=O)c1cn(Cc2cccc3ccccc23)c2ccccc12,48.2*,49.4,10.5,x,-26.3,11.0,33.3*
SMILES,tim10-1 inh,tim23-1 inh,TIM10 inh,SKKanGAS inh,PfHsp90 set2,NLRP3 yeast inh,tim10-1 conf
O=C1C2C3C=CC(CO)(O3)C2C(=O)N1c1ccccc1-c1ccccc1 (stereo not drawn),52.7*,-5.4,18.5,x,141.7*,-21.6,87.2*
CCCCn1nnnc1SCC(=O)c1cc(Cl)ccc1OC,52.1*,38.7,16.5,10.5,-3.1,27.4,32.8*
COc1ccc(/C=C/C(=O)NCc2cn(C)nc2C)cc1COc1ccc(Br)cc1,40.4*,23.3,18.7,3.2,-9.9,-4.8,11.4
CCOc1ccc(S(=O)(=O)N/N=C(\C)c2ccc3c(c2)OCO3)cc1,16.4,27.4,7.5,-0.4,16.9,11.4,x
Brc1ccccc1-c1nnc2sc(-c3ccc4c(c3)OCCO4)nn12,48.8*,42.1,34.2,7.9,x,16.6,24.2
Cc1ccc(-c2cnc(C3CC3)o2)cc1S(=O)(=O)Nc1ccccc1,41.2*,39.4,14.8,2.3,-5.2,-1.7,3.9
Cc1[nH]n(-c2ccc(Cl)c(Cl)c2)c(=O)c1CCO,43.1*,30.8,19.9,10.3,-17.1,1.6,18.7
COc1cccc(Oc2ccc(S(=O)(=O)N3CCOCC3)cc2[N+](=O)[O-])c1,7.7,32.3,7.6,x,x,12.0,x
C=CCn1c(CCC(O)COCCCCC)n[nH]c1=S (stereo not drawn),6.9,-18.2,-13.1,-4.5,6.8,4.1,x
CC(C)N(Cc1ccccc1)C(=O)COC(=O)c1ccc2c(c1)OCCO2,21.9,-12.2,-5.4,5.1,-1.8,22.7,x
COc1ccc(S(=O)(=O)Cc2ccc(C(=O)NC3CCC(C)CC3)o2)cc1 (stereo not drawn),40.5*,22.8,12.2,-0.9,-4.0,3.7,6.1
Cc1noc(NS(=O)(=O)c2ccc(NC(=O)Nc3ccc(Cl)c(Cl)c3)cc2)c1C,46.3*,14.6,17.0,27.6,9.6,12.7,38.0*
CC(=O)Nc1ccccc1OCC(=O)c1cc(C)n(Cc2cccs2)c1C,48.4*,18.9,15.5,4.7,x,-7.8,19.0
Cc1ccc(-c2nc3cccnc3s2)cc1NS(C)(=O)=O,43.7*,13.4,2.5,-0.9,0.8,7.2,-6.6
O=C(c1cc(COc2cccc(C(F)(F)F)c2)on1)N1C[C@@H]2CCC[C@H]1C2,45.0*,36.9,34.2,3.1,2.1,10.8,34.3*
COc1cnc(-c2ccccn2)nc1Sc1ccc(C)cc1,44.1*,34.9,27.0,66.6*,5.7,38.4,25.9
OCC1(Cc2ccccc2)CCN(Cc2cnc(-c3ccc(Cl)cc3)nc2)CC1,47.3*,20.4,34.9,-8.4,18.5,16.4,18.7
CC(C)N(C(=O)CSc1ccc(S(=O)(=O)N2CCCCC2)cn1)C(C)C,12.0,25.3,8.1,x,-16.3,23.3,x
CCN(CC)C1Oc2cc3c(cc2C(c2cc(OC)c(OC)c(OC)c2)C1C)OCO3 (stereo not drawn),x,x,x,x,-19.5,x,x

# Screening data as filed in PubChem BioAssay.
